eLon inh – inhibits E. coli Lon protease; inhibition, % at 7.94 µM; AID 602123; actives 0.42% (n = 360,000); purified E. coli Lon protease, fluorescence polarization; P0A9M0; in the data active means inhibition above about 13%, passing the limit was not always enough
GLD-1 TGE inh – GLD-1-TGE RNA interaction inhibition (C. elegans); actives 0.44% (n = 320,000); inhibition, % at 5.96 µM; purified GLD-1 + fluorescein TGE RNA, fluorescence polarization; AID 2280;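 active means percent inhibition above a per-plate cutoff, the plate mean of test compounds plus 3 SD, cut at about 30% in these data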
EBV gp42 block – EBV gp42 inhibition; AID 1085; Fluorescence polarization binding assay, mP read-out; Q1HVG2; inhibition, % (tested at 21.74 µM); actives 0.42% (n = 220,000); in the data active means inhibition above about 50%
Target sequence (Q1HVG2 whole entry, looked up): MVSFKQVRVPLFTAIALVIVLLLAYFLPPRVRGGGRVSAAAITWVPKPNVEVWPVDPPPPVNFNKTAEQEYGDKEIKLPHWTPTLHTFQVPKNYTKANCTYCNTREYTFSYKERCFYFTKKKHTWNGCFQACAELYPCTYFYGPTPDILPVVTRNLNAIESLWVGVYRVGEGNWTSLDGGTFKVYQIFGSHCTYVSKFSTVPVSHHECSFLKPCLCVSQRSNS
MCL1-BIM inh – disrupts human MCL1 binding to BIM-BH3 peptide | Q07820 | GST-MCL1 / FITC-Bim-BH3 fluorescence polarization | inhibition, % at 10.9 µM | actives 0.68% (n = 320,000) | AID 2057;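 active means inhibition above the mean inhibition of all tested compounds plus 3 SD, set per campaign, cut at about 40% in these data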;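 further: higher means more loss of mP so more displacement of Bim peptide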
MEX-5 binding – C. elegans MEX-5 TCR-2 RNA binding activity. Q9XUB2. MEX-5/FITC-TCR2 RNA binding, fluorescence polarization; active compounds read low. activity score (negative = inhibition of binding), % at 10 µM. actives 0.38% (n = 300,000). AID 1832;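 active means inhibition past about -25% in most replicates, and total fluorescence under double the plate's negative control median, limit read from the data; inconclusive means replicates evenly split on the limit, or fluorescence at least double controls; inactive means too little inhibition in most replicates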
Bcl-xL primary – blocks human Bcl-xL binding to Bim BH3 peptide. Q07817. GST-Bcl-xL / FITC-Bim BH3 peptide fluorescence polarization. inhibition, % at 10.9 µM. actives 0.7% (n = 320,000);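 active means inhibition above the mean of all tested compounds plus 3 SD, cutoff set per campaign, cut at about 30% in these data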;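 further: inhibitors lower millipolarization by displacing the labeled peptide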
Target sequence (Q07817 whole entry, looked up): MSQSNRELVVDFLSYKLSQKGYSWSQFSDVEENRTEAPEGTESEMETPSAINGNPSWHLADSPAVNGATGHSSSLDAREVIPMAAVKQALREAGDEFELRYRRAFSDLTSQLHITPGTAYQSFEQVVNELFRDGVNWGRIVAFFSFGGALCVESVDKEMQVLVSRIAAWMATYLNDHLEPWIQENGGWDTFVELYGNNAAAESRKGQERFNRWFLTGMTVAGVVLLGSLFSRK
BCLXL inh confirm – counter-screen for MCL1 inhibitors: confirmation of human Bcl-xL inhibitors. shares compounds with MCL1-BIM inh. GST-Bcl-xL / FITC-Bim BH3 peptide FP binding. inhibition, % at 10.9 µM. actives 54% (n = 1,700). AID 2166;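 active means inhibition above a cutoff equal to the mean inhibition of all tested compounds plus 3 SD, cut at about 30% in these data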
MCL1 BIM confirm – MCL1-BIM-BH3 interaction inhibition, confirmation. inhibition, % at 10.9 µM. actives 61% (n = 1,700). shares compounds with MCL1-BIM inh. GST-MCL1 / FITC-Bim-BH3 fluorescence polarization;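 active means inhibition above the average of all tested compounds plus 3 SD, cut at about 40% in these data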
Numbers stand for hits. An excerpt weighted towards active compounds, which were near 1.5% of everything screened.

O=c1[nH]c(=S)[nH]c2c1C(c1ccc(Cl)cc1)OC(C1CCCCC1)C2 (stereo unspecified) was read as eLon inh inactive.
Screening CC(=O)OCC1=C(C(=O)O)N2C(=O)C(NC(=O)c3ccc(COc4c(C)cccc4Cl)o3)C2SC1 (stereo unspecified) returned eLon inh inactive, GLD-1 TGE inh inactive, EBV gp42 block inactive, MCL1-BIM inh 43, MEX-5 binding inactive, Bcl-xL primary inactive, BCLXL inh confirm inactive and MCL1 BIM confirm 51.
`CC(C)(C)c1cc(C(=O)O)n[nH]1` gave eLon inh inactive, GLD-1 TGE inh inactive, EBV gp42 block inactive, MCL1-BIM inh 47.6, MEX-5 binding inactive, Bcl-xL primary inactive, BCLXL inh confirm inactive and MCL1 BIM confirm inactive.
`CNc1nc(NC)c2cn[nH]c2n1` gave eLon inh inactive.
`COC(=O)c1ccc(NC(=O)CSc2ccccn2)cc1` gave eLon inh inactive, GLD-1 TGE inh inactive, EBV gp42 block inactive, MCL1-BIM inh inactive, MEX-5 binding inactive and Bcl-xL primary inactive.
For CCNCCC(=O)N1c2ccccc2Sc2ccc(C(F)(F)F)cc21 the results were eLon inh inactive, GLD-1 TGE inh inactive, MCL1-BIM inh inactive, MEX-5 binding inactive and Bcl-xL primary inactive.
Screening COC(=O)c1ccc(C(=O)Nc2ccc(N)cc2N)cc1 returned eLon inh inactive, GLD-1 TGE inh inactive, EBV gp42 block inactive, MCL1-BIM inh 77, MEX-5 binding inactive, Bcl-xL primary 76, BCLXL inh confirm inactive and MCL1 BIM confirm inactive.
COCCNC(=O)C1CCCN(C(=O)/C=C/c2ccccc2)CC1 (stereo unspecified) was read as eLon inh inactive.
Screening CCCCn1c2nc3ccccc3nc2c2c(=O)n(CCC)cnc21 returned eLon inh inactive, GLD-1 TGE inh inactive, EBV gp42 block inactive, MCL1-BIM inh inactive, MEX-5 binding inactive and Bcl-xL primary inactive.
`CC(C)(C)CN1CCNC(=O)C1CC(=O)N1CCN(c2ccccc2)CC1` (stereo unspecified) gave eLon inh inactive, GLD-1 TGE inh inactive, EBV gp42 block inactive, MCL1-BIM inh inactive, MEX-5 binding inactive and Bcl-xL primary inactive.
`CC(/C=C1\SC(=S)N(c2ccc(C(=O)O)cc2)C1=O)=C\c1ccccc1` gave eLon inh inactive, GLD-1 TGE inh inactive, EBV gp42 block inactive, MCL1-BIM inh 48, MEX-5 binding inactive, Bcl-xL primary inactive, BCLXL inh confirm inactive and MCL1 BIM confirm inactive.
`N#Cc1cc(NC(=O)c2ccc(F)cc2)c(=O)n2c1[nH]c1ccccc12` gave GLD-1 TGE inh inactive, EBV gp42 block inactive, MCL1-BIM inh inactive, MEX-5 binding inconclusive and Bcl-xL primary inactive.
For CSCCC(NC(=O)CCNC(=O)c1ccccc1Cl)c1nc2ccccc2[nH]1 (stereo unspecified) the results were eLon inh inactive, GLD-1 TGE inh inactive, MCL1-BIM inh inactive and Bcl-xL primary inactive.
For Nc1c(/C=C2/C=CC(=O)C(O)=C2)c(=O)nc2sc(CC(=O)N3CCOCC3)nn12 the results were eLon inh inactive.
Screening CC(=O)c1sc2nc(-c3cccs3)cc(C(F)(F)F)c2c1N returned eLon inh inactive, GLD-1 TGE inh inactive, EBV gp42 block inactive, MCL1-BIM inh 68, MEX-5 binding -30, Bcl-xL primary 63, BCLXL inh confirm 74 and MCL1 BIM confirm 83.
Cc1c(N)cccc1N was read as eLon inh inactive, GLD-1 TGE inh inactive, MCL1-BIM inh 52.3, Bcl-xL primary 69.4, BCLXL inh confirm inactive and MCL1 BIM confirm inactive.
